Compound activity: PubChem BioAssay, National Center for Advancing Translational Sciences (NCATS)
HT1080 IDH1KD tx – HT-1080 IDH1 knockdown cell toxicity (counter line). HT-1080 IDH1 knockdown viability, ATP luminescence, 48 h. Potency, µM (highest dose often 46.1 µM), for inactives: at the top dose activity, negative = toxicity, usual class: cytotoxic. hit rate 2% among 360,000. AID 686971;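 further: potency means the concentration at half of the fitted maximal effect; 0% = DMSO wells and -100% = cell-free medium wells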
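IDH1KD HT-1080 cells, 750/well, RPMI + 5% FBS; compound pinned after 2 h settling; 48 h, 37 °C; CellTiter-Glo luminescence; % activity normalised to DMSO and no-cell wells; curves fitted, classed by r2 and efficacy.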
DT40 TDP1 CPT – DT40-hTDP1 cell growth loss with CPT; chicken DT40 Tdp1-/-;hTDP1 cells + 20 nM CPT, ATP luminescence, 48 h; Potency, µM (highest dose often 46.2 µM), for inactives: at the highest dose activity change, negative = growth inhibition, hits mostly inhibitors; hit rate 12% among 420,000; further: potency means the concentration at half of the fitted maximal effect; nearly all actives have a fitted effect of over 55% in size
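Chicken DT40 Tdp1-/- cells stably complemented with human TDP1 were seeded at 400 cells/well in medium containing 20 nM camptothecin, exposed to pin-transferred compounds, and grown at 37 °C for at least 48 hr. Viability was read as ATP luminescence.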
IL-1B inflam inh – blocks inflammasome-driven IL-1 beta release; hit rate 4.7% among 360,000; activity change, % at 57.5 µM; AID 743279; THP-1 LPS/ATP IL-1B secretion, AlphaLISA, 16 h; stronger effect = lower value; in the data active means activity change below about -50%; inconclusive means mostly about -30% to -49%
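THP-1 cells pretreated 1 hr with compounds (up to 57.5 uM final), then stimulated with LPS (250 ng/mL final) plus ATP (1.25 mM final); secreted IL-1B measured by AlphaLISA after 16 hr, decreased signal indicating inhibition.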
TDP1 cell noCPT – qHTS for Inhibitors of human tyrosyl-DNA phosphodiesterase 1 (TDP1): qHTS in cells in absence of CPT | AID 686978, 2013 | Potency, µM (doses to about 46.2 µM), for inactives: at the top dose activity change, negative = growth inhibition, actives largely listed as inhibitors | hit rate 15% among 420,000 | DT40 Tdp1-/- hTDP1 cells, no CPT, ATP luminescence, 48 h; further: potency means the concentration at half of the fitted maximal effect; nearly all actives have a fitted effect of over 55% in size
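Growth of hTDP1-complemented DT40 Tdp1-knockout cells is measured by ATP luminescence after at least 48 hr compound exposure at 37 °C, with DMSO substituting for the 20 nM CPT used in the parallel screen.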
HT1080NT lethal – kills 2HG-producing HT-1080-NT fibrosarcoma cells. Potency, µM (top dose mostly 46.1 µM), for the others: at the top dose activity, negative = less viability, actives largely listed as cytotoxic. AID 686970. HT-1080-NT fibrosarcoma viability, CellTiter-Glo ATP luminescence, 48 h. hit rate 1.6% among 360,000;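 further: NT is the 2HG producing partner of a matched IDH1 knockdown line; potency means the concentration at half of the fitted maximal effect; 0% = DMSO-treated cells and -100% = media-only wells without cells; nearly all actives have a fitted effect of over 55% in size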
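A 48-hour cytotoxicity screen used HT-1080-NT cells plated 2 hours before compound delivery. ATP-based CellTiter-Glo luminescence measured viability, normalized to DMSO and no-cell controls.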
* marks the source's active call; other numbers are inactive results; [ ] = dose if it differs, or a comment. In the library only some 19% were active in any assay of this set; here they are far more common. Unless noted, the call rests on the fitted dose curve; in most records, active means well fitted curve in the direction sought with a large enough effect; inconclusive means small, poorly fitted or top-dose-only effect, or another doubt; inactive means no such curve, though single readings can be large; an effect the other way counts as inactive or inconclusive. Unless noted, on the % scale 0 is the no-effect control and ±100 the full control effect.

How did c1ccc(CSc2cc3ccccc3[nH]2)cc1 do in these assays?
HT1080 IDH1KD tx: -21%; DT40 TDP1 CPT: inconclusive; IL-1B inflam inh: -27; TDP1 cell noCPT: inconclusive; HT1080NT lethal: inconclusive

How did CCOc1ccccc1NC(=O)c1c(NC(=O)Cc2ccc(OC)cc2)sc2c1CCC2 do in these assays?
DT40 TDP1 CPT: 8.2µM*; TDP1 cell noCPT: 5.8µM*

Results for O=C(COc1ccc([N+](=O)[O-])cc1)N(Cc1ccccc1)Cc1ccccc1 ?
HT1080 IDH1KD tx: -22%; DT40 TDP1 CPT: inconclusive; IL-1B inflam inh: -1; TDP1 cell noCPT: inconclusive; HT1080NT lethal: -21%

Results for COc1ccc(-n2nc(C(=O)NCC(=O)N3CCC(C)CC3)c3ccccc3c2=O)cc1Cl ?
HT1080 IDH1KD tx: -7%; DT40 TDP1 CPT: inconclusive; IL-1B inflam inh: -6; TDP1 cell noCPT: inconclusive; HT1080NT lethal: -5%

What do the screens show for `CCOC(=O)c1c(C)nn(-c2ccc(NC(=O)/C=C/C(=O)O)cc2)c1C`?
HT1080 IDH1KD tx: 21%; DT40 TDP1 CPT: -14%; IL-1B inflam inh: 0; TDP1 cell noCPT: 1.5µM*; HT1080NT lethal: 5%

What do the screens show for `Fc1ccc(-c2ccc3c(c2)C2CC3CCN2Cc2ccc3c(c2)OCO3)cc1` (configuration not stated)?
HT1080 IDH1KD tx: -11%; DT40 TDP1 CPT: inconclusive; IL-1B inflam inh: 15; TDP1 cell noCPT: 16µM*; HT1080NT lethal: -9%

How did Cc1cc(C)c(C#N)c(SCC(=O)Nc2ccc3c(c2)OCO3)n1 do in these assays?
HT1080 IDH1KD tx: 13%; DT40 TDP1 CPT: -18%; IL-1B inflam inh: 46; TDP1 cell noCPT: -23%; HT1080NT lethal: 16%

Results for CCN1C(=O)/C(=C/c2nc3ccccc3c(=O)n2-c2ccccc2)c2ccccc21 ?
HT1080 IDH1KD tx: -6%; DT40 TDP1 CPT: 21µM*; TDP1 cell noCPT: 18µM*; HT1080NT lethal: -12%

Results for COc1ccc(CC(=O)N(C)Cc2ccc(OC(F)F)cc2)cc1S(=O)(=O)N1CCOCC1 ?
HT1080 IDH1KD tx: -1%; DT40 TDP1 CPT: 1%; IL-1B inflam inh: 8; TDP1 cell noCPT: inconclusive; HT1080NT lethal: -2%

What do the screens show for `O=C1Nc2ccccc2C1Cc1ccccc1` (configuration not stated)?
HT1080 IDH1KD tx: 4%; DT40 TDP1 CPT: inconclusive; IL-1B inflam inh: -8; TDP1 cell noCPT: -10%; HT1080NT lethal: 9%

Results for CC(C)C(=O)Nc1nc(-c2ccc([N+](=O)[O-])cc2)cs1 ?
HT1080 IDH1KD tx: -14%; DT40 TDP1 CPT: 9.2µM*; IL-1B inflam inh: -16; TDP1 cell noCPT: 4.6µM*; HT1080NT lethal: -19%

Results for COc1ccc(Cc2cc(NCc3ccccc3)c3ncn(C(C)C)c3c2)cc1 ?
HT1080 IDH1KD tx: -22%; DT40 TDP1 CPT: inconclusive; IL-1B inflam inh: -15; TDP1 cell noCPT: 21µM*; HT1080NT lethal: inconclusive

How did O=C(Cn1cc(C(F)(F)F)ccc1=O)NCC1CCCO1 (configuration not stated) do in these assays?
HT1080 IDH1KD tx: 10%; DT40 TDP1 CPT: 5%; IL-1B inflam inh: 0; TDP1 cell noCPT: 16%; HT1080NT lethal: 0%

How did CC(=O)c1cc(C#N)c(SCC(=O)OC(C)(C)C)nc1C do in these assays?
HT1080 IDH1KD tx: -7%; DT40 TDP1 CPT: 21µM*; IL-1B inflam inh: -25; TDP1 cell noCPT: inconclusive; HT1080NT lethal: -4%

How did CC(=O)N1C(=O)C2(C(C#N)=C(N)Oc3n[nH]c(-c4ccccn4)c32)c2ccccc21 (configuration not stated) do in these assays?
HT1080 IDH1KD tx: 16%; DT40 TDP1 CPT: inconclusive; IL-1B inflam inh: 5; TDP1 cell noCPT: 18µM*; HT1080NT lethal: -7%

Results for O=CN1Cc2ccccc2-c2ccccc2C1 ?
HT1080 IDH1KD tx: 13%; DT40 TDP1 CPT: -7%; IL-1B inflam inh: 1; TDP1 cell noCPT: -20%; HT1080NT lethal: 8%

How did Cc1ccc(-c2cc(-c3ccc(F)cc3)n[nH]2)c(O)c1 do in these assays?
HT1080 IDH1KD tx: 18µM*; DT40 TDP1 CPT: inconclusive; IL-1B inflam inh: -61*; TDP1 cell noCPT: inconclusive; HT1080NT lethal: 26µM*

Results for O=C(NC1CCCC1)c1cccnc1N1CCCCCC1 ?
HT1080 IDH1KD tx: 0%; DT40 TDP1 CPT: inconclusive; IL-1B inflam inh: 13; TDP1 cell noCPT: -16%; HT1080NT lethal: -3%

How did Cc1c(C)c2ccc(OC(C)C(=O)NCCc3c[nH]c4ccccc34)cc2oc1=O (configuration not stated) do in these assays?
HT1080 IDH1KD tx: 1%; DT40 TDP1 CPT: inconclusive; IL-1B inflam inh: -21; TDP1 cell noCPT: inconclusive; HT1080NT lethal: 2%

What do the screens show for `CC(C)NCc1nnc(-c2ccccc2Cl)o1`?
HT1080 IDH1KD tx: -2%; DT40 TDP1 CPT: 1%; IL-1B inflam inh: -27; TDP1 cell noCPT: -9%; HT1080NT lethal: -4%

What do the screens show for `CN(C)S(=O)(=O)c1cccc(COC(=O)CNC(=O)c2ccc(Br)o2)c1`?
HT1080 IDH1KD tx: 15%; DT40 TDP1 CPT: 11%; IL-1B inflam inh: -3; TDP1 cell noCPT: -3%; HT1080NT lethal: 1%

Results for COc1ccc(OC)c(S(=O)(=O)Nc2cccc(O)c2)c1 ?
HT1080 IDH1KD tx: 1%; DT40 TDP1 CPT: -2%; IL-1B inflam inh: 10; TDP1 cell noCPT: -5%; HT1080NT lethal: 2%

Results for CCc1ccc(CNC(=O)CN2C(=O)c3cccnc3Oc3ccc(Cl)cc32)cc1 ?
DT40 TDP1 CPT: inconclusive; TDP1 cell noCPT: 16µM*

Results for COc1ccc(-c2cc(C(=O)N3CCCC3)c3ccccc3n2)cc1OC ?
HT1080 IDH1KD tx: 2%; DT40 TDP1 CPT: -24%; IL-1B inflam inh: -28; TDP1 cell noCPT: -13%; HT1080NT lethal: 1%

Results for Cc1cc(C(=O)CSc2nnc(-c3ccco3)o2)c(C)n1-c1ccc2c(c1)OCCO2 ?
HT1080 IDH1KD tx: -21%; DT40 TDP1 CPT: inconclusive; IL-1B inflam inh: 15; TDP1 cell noCPT: 21µM*; HT1080NT lethal: -4%

Results for Cc1ccc(C)c(NC(=O)CN(C)C(=O)[C@@H](NC(=O)c2ccc(C(C)(C)C)cc2)C(C)C)c1 ?
HT1080 IDH1KD tx: -19%; DT40 TDP1 CPT: 23µM*; IL-1B inflam inh: -21; TDP1 cell noCPT: 18µM*; HT1080NT lethal: 0%

Results for Cc1cc(C(=O)CN2C(=O)NC(c3ccccc3)(c3ccccc3)C2=O)c(C)n1Cc1ccco1 ?
HT1080 IDH1KD tx: -7%; DT40 TDP1 CPT: inconclusive; IL-1B inflam inh: -3; TDP1 cell noCPT: 23µM*; HT1080NT lethal: -12%

Results for COc1ccc(Cl)cc1-c1nc(SCC(=O)NC2CCCC2)n[nH]1 ?
HT1080 IDH1KD tx: -13%; DT40 TDP1 CPT: inconclusive; IL-1B inflam inh: inconclusive; TDP1 cell noCPT: inconclusive; HT1080NT lethal: -9%

How did Cc1cc(Br)cn2c(Cc3ccccc3)c(-c3cccc(Br)c3)nc12 do in these assays?
HT1080 IDH1KD tx: -3%; DT40 TDP1 CPT: inconclusive; IL-1B inflam inh: 7; TDP1 cell noCPT: inconclusive; HT1080NT lethal: 1%
